# Laboratory results reported in PubChem BioAssay AID686979 (National Center for Advancing Translational Sciences (NCATS), 2013).
# In all, about 420,000 compounds went through this assay and about 50,000 (12%) were called active. Entries that show only a call come without a potency. Not shown: some 26% with an inconclusive outcome. Calls come from the whole dose curve; as a rule, active = well fitted inhibition curve with a large enough effect; inconclusive = small, poorly fitted or top-dose-only effect; inactive = flat fitted curve, though single readings scatter. Only a selection was taken, and actives are over-represented in it overall.
# Assay: qHTS for Inhibitors of human tyrosyl-DNA phosphodiesterase 1 (TDP1): qHTS in cells in presence of CPT; note: nearly all actives have a fitted effect of over 55% in size
# Details: chicken DT40 Tdp1-/-;hTDP1 cells + 20 nM CPT, ATP luminescence, 48 h; series mostly up to 46.2 µM
# How it was run: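 Chicken DT40 Tdp1-/- cells complemented with human TDP1, 400 cells/well, exposed to compounds plus 20 nM camptothecin for at least 48 h at 37 C; viability read as ATP content by CellTiter-Glo luminescence.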
# Potency is the fitted concentration of half-maximal effect.
Structure (SMILES),Potency,"activity change, negative = growth inhibition"
FC(F)(F)c1cc(Nc2nc3ccccc3c3nncn23)ccc1Cl,23.1 µM (active),
COCCN1C(=O)c2oc3c(C)cc(C)cc3c(=O)c2C1c1cccc(O)c1 (centres undefined),inactive,
CC(CN1CCC(n2nccc2NC(=O)C2CCCC2)CC1)c1ccccc1 (centres undefined),inactive,
Cc1sc2c(c1C)c(=O)n(-c1ccccc1)c(=O)n2CC(=O)NCC1CCCO1 (centres undefined),inactive,
COc1cccc(NC(=S)N(Cc2ccc(C)cc2)Cc2ccccn2)c1,inactive,
CCc1nnc(SCc2nc(-c3cccc(C)c3)oc2C)c2cc3sc(C)cc3n12,inactive,
OCCC1CN(Cc2ccc3nsnc3c2)CCN1C1CCCC1 (centres undefined),inactive,
CCN(C(=O)CSc1nnnn1-c1ccc(OC)cc1)C1CCS(=O)(=O)C1 (centres undefined),inactive,
CN(CC(=O)NCc1ccc(Cl)cc1)S(=O)(=O)c1cccs1,inactive,
COc1ccc(N=Nc2c(-c3ccc(OC)cc3)[nH]oc2=O)cc1,inactive,
COc1cc2ccc(C(C)=O)c(O)c2cc1OC,inactive,
NC(CSC(c1ccccc1)(c1ccccc1)c1ccc(-c2ccccc2)cc1)C(=O)O (centres undefined),inactive,
COc1ccc(CN2CCOc3c(cc(-c4ncc(C(F)(F)F)cc4Cl)cc3OCC3CCCO3)C2)c(O)c1 (centres undefined),inactive,
CC(=O)c1c(C)oc2ccc(NS(=O)(=O)c3ccccc3)cc12,inactive,
CCOC(=O)C1CCN(c2ncnc3c2c(-c2ccccc2)cn3-c2cccc(C)c2)CC1,18.4 µM (active),
O=C(NCC(=O)N1CCN(c2ccccc2O)CC1)c1ccc2ccccc2c1,18.4 µM (active),
COc1ccc(OC(C)C(=O)Nc2cccnc2)cc1 (centres undefined),inactive,
N#Cc1c(-c2ccccc2)nc(SCc2ccc([N+](=O)[O-])cc2)[nH]c1=O,inactive,
COc1nc(NC2CCCCC2)nc(N2CCCCCC2)n1,22.4 µM (active),
O=C(CCC(=O)c1ccccc1)NCc1cccc(C(F)(F)F)c1,inactive,
CCNC(=O)Nc1ccc(S(=O)(=O)Nc2cnc(C)nc2C)cc1,inactive,
Cc1cccc2c1cnn2C(=O)CCC(=O)NC1CCCCC1,inactive,
COc1ccc(CN2CCC3(CCC(CNC(=O)c4ccco4)O3)CC2)cc1OC (centres undefined),,-1.91% [at 9.04 µM] (inactive)
CC1=CC(C)(C)Nc2ccc(OC(=O)CN3C(=O)C4CCCCC4C3=O)cc21 (centres undefined),1.64 µM (active),
CCOc1cc(NS(=O)(=O)c2ccc(OC)cc2)c(OCC)cc1NC(C)=O,inactive,
CCC1(CC)NC(=O)N(CC(=O)OCC(=O)Nc2ccc(C(F)(F)F)cc2)C1=O,inactive,
CNC[C@H]1OCc2cnnn2CCCC(=O)N([C@H](C)CO)C[C@@H]1C,inactive,
COc1ccc(S(=O)(=O)N(CC(=O)NCc2ccco2)c2ccc(F)cc2)cc1,inactive,
Cc1ccc(-c2cccc([C@H]3[C@@H]4C=CC[C@@H](C)[C@@H]4C(=O)N3Cc3ccccc3)c2)cc1,14.6 µM (active),
